From PubChem
The list is not random: actives were taken first. Their share in the collection is about 18%.
TDP1 block = blocks human tyrosyl-DNA phosphodiesterase 1 | Q9NUW8 | recombinant TDP1, AlphaScreen DNA substrate cleavage | Potency, µM (highest dose often 130 µM), for the others: at the top dose activity change, negative = inhibition, actives largely listed as inhibitors | actives 0.28% (n = 350,000) | AID 485290; further: potency means the concentration at half of the fitted maximal effect; nearly all actives have a fitted effect of over 40% in size
Target sequence (Q9NUW8 whole entry, looked up): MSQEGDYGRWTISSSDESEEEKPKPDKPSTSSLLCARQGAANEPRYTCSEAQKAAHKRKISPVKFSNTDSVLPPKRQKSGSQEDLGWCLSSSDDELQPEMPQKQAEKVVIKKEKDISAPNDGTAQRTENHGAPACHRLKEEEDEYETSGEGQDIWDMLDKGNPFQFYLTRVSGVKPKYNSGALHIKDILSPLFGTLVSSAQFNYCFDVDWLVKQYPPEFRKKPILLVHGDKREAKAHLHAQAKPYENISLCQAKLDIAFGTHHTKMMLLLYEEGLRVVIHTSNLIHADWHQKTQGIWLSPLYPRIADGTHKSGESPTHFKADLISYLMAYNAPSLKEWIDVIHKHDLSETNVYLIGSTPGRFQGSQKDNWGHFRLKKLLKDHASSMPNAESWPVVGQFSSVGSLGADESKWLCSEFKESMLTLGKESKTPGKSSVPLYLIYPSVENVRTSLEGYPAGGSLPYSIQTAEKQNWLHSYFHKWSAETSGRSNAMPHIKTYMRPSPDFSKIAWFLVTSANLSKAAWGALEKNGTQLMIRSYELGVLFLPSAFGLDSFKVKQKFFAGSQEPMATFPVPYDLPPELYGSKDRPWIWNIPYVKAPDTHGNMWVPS
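Recombinant E. coli-expressed Tdp1 (1 nM) preincubated with compound 15 min at RT, then 5'-biotin/3'-phosphotyrosine-FITC DNA substrate (15 nM) added for 5 min. AlphaScreen beads (10 ug/ml) added, 10 min RT; tyrosine-FITC cleavage read as signal loss.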
Six1-Eya2 inh = inhibitors of human Six1/Eya2 interaction. Q15475+O00167. activity change, % (test concentration not listed). actives 0.56% (n = 360,000). AlphaScreen GST-Six1/His-Eya2 binding, biochemical; hits give low values; in the data active means activity change below about -65%; inconclusive means mostly about -30% to -63%
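GST-Six1 + His-Eya2 (5X stock: 250/500 nM); Tris pH 8.0, 300 mM NaCl, 0.05% BSA, 0.02% Tween 20; GSH donor/Ni acceptor beads; 1 h 37 °C dark; AlphaScreen readout.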
CtBP-E1A inh = inhibitors of CtBP/E1A interaction | AlphaScreen GST-E1A/His-CtBP binding, 1536-well; hits give low values | actives 0.49% (n = 340,000) | activity change, % (concentration not given with the values); in the data active means activity change below about -65%; inconclusive means mostly about -30% to -63%
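Protein mix (5X: 125 nM each GST-E1A, His-CtBP) was incubated with pinned compound 2 h at 37 deg C in dark, in 50 mM Tris pH 8.0 buffer with 300 mM NaCl. Glutathione donor and nickel acceptor beads followed; AlphaScreen signal read after 1 h.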
TDP1 cell noCPT = qHTS for Inhibitors of human tyrosyl-DNA phosphodiesterase 1 (TDP1): qHTS in cells in absence of CPT; DT40 Tdp1-/- hTDP1 cells, no CPT, ATP luminescence, 48 h; Potency, µM (series often up to 46.2 µM), for inactives: top-dose activity change, negative = growth inhibition, usual class: inhibitors; actives 15% (n = 420,000); further: potency means the concentration at half of the fitted maximal effect; nearly all actives have a fitted effect of over 55% in size
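Chicken DT40 Tdp1-/- cells complemented with human TDP1, screened without camptothecin (DMSO vehicle only), 400 cells/well. Compounds pin-transferred, cells incubated at 37 °C for at least 48 hr. Growth read as ATP-dependent luminescence (CellTiter-Glo, 30 min at RT).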
DT40 TDP1 CPT = growth inhibition of DT40 Tdp1-/-;hTDP1 cells with camptothecin (screen for TDP1 inhibitors); chicken DT40 Tdp1-/-;hTDP1 cells + 20 nM CPT, ATP luminescence, 48 h; Potency, µM (series often up to 46.2 µM), inactives show at the top dose activity change, negative = growth inhibition, most hits filed as inhibitors; actives 12% (n = 420,000); further: potency means the concentration at half of the fitted maximal effect; nearly all actives have a fitted effect of over 55% in size
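Chicken DT40 Tdp1-/- cells stably complemented with human TDP1 were seeded at 400 cells/well in medium containing 20 nM camptothecin, exposed to pin-transferred compounds, and grown at 37 °C for at least 48 hr. Viability was read as ATP luminescence.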
IL1B secr inh = inhibitors of inflammasome signaling (IL-1 beta secretion). THP-1 LPS/ATP IL-1B secretion, AlphaLISA, 16 h; hits give low values. activity change, % at 57.5 µM. actives 4.7% (n = 360,000); in the data active means activity change below about -50%; inconclusive means mostly about -30% to -49%
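THP-1 cells pretreated 1 hr with compounds (up to 57.5 uM final), then stimulated with LPS (250 ng/mL final) plus ATP (1.25 mM final); secreted IL-1B measured by AlphaLISA after 16 hr, decreased signal indicating inhibition.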
* = called active by the depositor; ? = inconclusive; . = no result shown; [ ] = remark or other dose. Unless noted, the call rests on the fitted dose curve; in most records, active means well fitted curve in the direction sought with a large enough effect; inconclusive means small, poorly fitted or top-dose-only effect, or another doubt; inactive means no such curve, though single readings can be large; an effect the other way counts as inactive or inconclusive. On the % scale 0 is the no-effect control and ±100 the full control effect.

SMILES	TDP1 block	Six1-Eya2 inh	CtBP-E1A inh	TDP1 cell noCPT	DT40 TDP1 CPT	IL1B secr inh
C1=C(c2cccc3ccccc23)N2CCN=C2S1	-0.9%	5.4	-2.6	-21.6%	-19.7%	-10.8
CCOC(=O)N1CCN(Cc2nc3c(c(=O)n(C)c(=O)n3C)n2Cc2ccccc2C)CC1	8.2%	2.8	0.0	0.7%	?	9.9
Cc1cccc(OCCNC(=O)c2ccc(Cl)c(S(=O)(=O)NCc3cccnc3)c2)c1	-6.0%	28.7	0.5	2.59µM*	3.66µM*	104.4
O=C(C1CCN(S(=O)(=O)Cc2ccccc2)CC1)N1CCN(c2ncccn2)CC1	-9.8%	-2.1	3.0	-14.1%	-11.9%	9.0
Fc1ccc(NC(=S)Nc2ccc(Br)cc2)cc1	-4.2%	-8.9	-4.8	9.2µM*	8.2µM*	-92.8*
COCCNc1ccc2cc(S(=O)(=O)N3CCCCC3)ccc2n1	2.6%	.	.	?	-8.3%	.
CCCc1nc2ccccc2c(C(=O)O)c1CC	0.0%	1.2	-5.2	-9.2%	-5.3%	3.1
O=C(Nc1ccc(N2CCOCC2)c(Cl)c1)c1c(F)c(F)c(F)c(F)c1F	8.7%	1.4	1.9	16.4µM*	23.1µM*	-12.0
O=C1CCC(c2ccccc2)c2ccccc21 (stereo not drawn)	.	16.3	14.6	-6.9%	-9.0%	0.0
CC(=O)N1CCc2c(sc3c2c(=O)n(Cc2ccccc2)c(=O)n3Cc2ccc(Cl)cc2)C1	-2.9%	.	.	29.1µM*	?	.
C=CCn1c(O)c(N=NC(=S)Nc2ccccc2F)c2ccccc21	11.5%	?	-12.1	2.59µM*	4.11µM*	76.9
N#Cc1nc(Cc2ccccc2)oc1N1CCN(c2ccccc2)CC1	11.8%	?	9.2	?	10.3µM*	?
COC(=O)/C=C\C(C#N)(C#N)N=Cc1ccc(OC)cc1	.	4.7	-5.3	0.651µM*	1.3µM*	0.0
COC(=O)c1ccc(N2CCN(S(=O)(=O)c3ccc(Br)cc3)CC2)c([N+](=O)[O-])c1	8.4%	-18.5	-17.6	?	?	-17.9
COCCC(=O)N1CCCC(N2CCN(c3ccc(F)cc3)CC2)C1 (stereo not drawn)	.	8.0	8.0	-8.8%	23.3%	6.0
O=C(Nc1nc(-c2ccc(F)cc2)cs1)C1CCN(C(=O)c2ccc(F)cc2)CC1	2.5%	-8.2	-5.1	5.8µM*	6.51µM*	-83.6*
N=c1ccn2c(n1)O[C@H]1[C@@H](CO)[C@H](O)O[C@H]12	.	0.4	1.9	0.0058µM*	0.0366µM*	39.0
Cc1nn(-c2ccccn2)c2c1-c1nc(N3CCOCC3)ncc1CC2	-10.4%	2.0	0.8	23.1µM*	18.4µM*	-8.2
CCOc1ccc2nc(N3C(=O)CNC3=S)sc2c1	10.3%	-23.1	-4.5	6.51µM*	16.4µM*	-96.8*
CC(=O)N1CCc2c(sc3c2c(=O)n(Cc2ccccc2)c(=O)n3Cc2cccc(Cl)c2)C1	3.9%	.	.	?	?	.
CCN1C(C)=CC(=O)[C@@H](O)[C@H]1c1ccccc1Br	.	-0.3	-0.9	-9.0%	-8.0%	88.3
CC1(C(=O)NCc2ccccc2)CN(S(C)(=O)=O)CC(=O)N1Cc1ccc2c(c1)OCO2 (stereo not drawn)	.	0.9	5.6	-6.6%	8.7%	18.7
COc1ccc([C@H]2CC(=O)C=C(c3cc(C)ccc3F)C2)cc1	-8.5%	0.3	7.6	?	-23.4%	-5.2
COC(=O)c1c(SCC(=O)Nc2ccccc2OC)[nH]c2ccccc2c1=O	0.0%	.	.	?	23.1µM*	.
OC1(c2ccc(OC(F)F)cc2)CSC(=Nc2cccnc2)N1Cc1ccco1 (stereo not drawn)	6.0%	-18.2	0.4	-88.3%	-75.7%	-77.3*
SMILES	TDP1 block	Six1-Eya2 inh	CtBP-E1A inh	TDP1 cell noCPT	DT40 TDP1 CPT	IL1B secr inh
O=C(c1sccc1-c1ccccc1)N1CCN(S(=O)(=O)c2ccccc2)CC1	4.6%	0.2	-3.3	23.1µM*	?	6.3
CCOC(=O)N1CCN(C(=O)c2cn(C)c(=O)c3c2c2ccccc2n3C)CC1	2.9%	24.3	36.9	25.1µM*	?	62.9
Cc1ccc(CCNC(=O)CCS(=O)(=O)c2ccc3nc(C)sc3c2)cc1	.	0.0	0.0	-11.8%	-14.2%	0.5
Cn1cc(-c2cc3n(n2)CCC(=O)N3CCCC(=O)Nc2ccccc2Cl)c2ccccc21	5.3%	.	.	18.4µM*	18.4µM*	.
CC(C)(C)c1ccc(OCCn2cc(C(=O)c3ccco3)c3ccccc32)cc1	3.2%	.	.	23.1µM*	?	.
COCCCNC(=O)c1cc(S(=O)(=O)NCCCN2CCCC2=O)ccc1Cl	0.4%	10.2	-6.7	-2.5%	-1.0%	8.2
COc1cc(C(=O)Nc2scc(-c3ccc(C)cc3)c2C(=O)O)cc(OC)c1OC	.	-8.6	-7.8	0.4%	-11.4%	-18.3
OC(COCc1ccc(Cl)cc1)CN1CCc2ccccc2C1 (stereo not drawn)	-2.7%	7.6	8.5	?	-16.5%	0.0
CCOc1ccccc1CNc1nc2nc(C)cc(C)n2n1	7.4%	.	.	-23.8%	?	.
NCc1ccc2[nH]c(=O)[nH]c2c1	-2.5%	0.3	8.7	-4.2%	-0.6%	?
CC(C)c1nc2ccc(C(=O)Nc3ccccc3F)cc2o1	0.6%	.	.	5.8µM*	7.31µM*	.
CC1CC(C)CN(CCCNC(=O)c2c(O)nc3ccccn3c2=O)C1 (stereo not drawn)	-0.3%	-0.8	4.0	-11.0%	-0.8%	-8.5
COC(=O)c1c(C(=O)OC)c(-c2ccc(F)cc2)n2c1CS(=O)C2 (stereo not drawn)	.	4.5	-7.1	9.1%	-15.5%	-3.0
CCOC(=O)c1cnc2c(ccc3ccccc32)c1Nc1ccccc1O	.	.	.	?	20.6µM*	.
Cc1ccc(S(=O)(=O)CCC(=O)c2ccc(F)cc2)cc1	0.9%	-0.6	-10.0	2.59µM*	4.11µM*	-60.6*
COc1cccc(NC(=O)COC(=O)Cc2ccccc2[N+](=O)[O-])c1	0.0%	-8.1	-2.7	-2.9%	2.4%	19.0
O=c1oc2ccccc2c(N2CCN(c3ccc(F)cc3)CC2)c1CN1CCCC1	0.0%	.	.	16.4µM*	?	.
